Laboratory results: the supplement of paper PMC6555819

Experiments:
Test in all cases: PBM binding z-score (relative to random genomic background probes); higher = stronger binding; sequences stand for … in GC…GCGATTGACAGCGTAGAATGAAGG
[1] = system: PPARg:RXRa DBDmut IVT, anti-RXR (DBD mutation: RXRa K156A/R161A, NR concentration 270 nM, RXRa partner concentration 90 nM)
How it was run: (§1)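 Regression normalization was applied to scanned fluorescence from custom Agilent 4×180K protein-binding microarrays. Before scanning, arrays were incubated 1 h with ligand-free nuclear receptor dimers, and binding was detected with antibodies against each partner (one per run). Binding z-scores use the random background probes as reference.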

[2] = system: PPARg:RXRa IVT, anti-PPARg (NR concentration 270 nM, RXRa partner concentration 90 nM)
How it was run: as §1

[3] = system: PPARg DBDmut:RXRa IVT, anti-PPARg (DBD mutation: PPARg1 K132A/R137A, NR concentration 270 nM, RXRa partner concentration 90 nM)
How it was run: as §1

[4] = system: PPARg DBDmut IVT, anti-PPARg (DBD mutation: PPARg1 K132A/R137A, NR concentration 270 nM)
How it was run: as §1

[5] = system: PPARg homodimer (NR concentration 180 nM)
How it was run: as §1

[6] = system: PXR:RXRa (NR concentration 270 nM, RXRa partner concentration 90 nM)
How it was run: as §1

[7] = system: PXR homodimer (NR concentration 270 nM)
How it was run: as §1

[8] = system: RARa:RXR (NR concentration 270 nM, RXRa partner concentration 90 nM)
How it was run: as §1

[9] = system: RARa homodimer (NR concentration 270 nM)
How it was run: as §1

[10] = system: RARb:RXRa (NR concentration 270 nM, RXRa partner concentration 90 nM)
How it was run: as §1

Sequence	PBM binding z-score [1]	PBM binding z-score [2]	PBM binding z-score [3]	PBM binding z-score [4]	PBM binding z-score [5]	PBM binding z-score [6]	PBM binding z-score [7]	PBM binding z-score [8]	PBM binding z-score [9]	PBM binding z-score [10]
CAGCCTAGGTCGGGGCCAGTATAGGAGGAACGTT	-0.532	-0.678	-0.979	-1.04	-0.152	-0.445	-0.795	-0.269	-1.01	1.02
CGAACTACGTCATTGACAGGACAGTGAATAGTAA	-0.246	-0.155	0.611	0.69	0.0858	-0.217	0.0481	-0.22	0.592	-0.0589
GCTAATTGGTCAGTAAAAGGTCACACACCGGTCG	1.17	3.09	0.371	1.23	3.29	4.83	1.25	5.26	2.18	4.66
CGTCCAATGTCAGAGAGGTCAGTGAATGCCGAGT	0.575	1.22	-0.469	-0.584	3.15	3.48	2.28	3.16	1.47	3.42
CCTTACGGGTCACGAGGTTATAGAACGACGAGCG	4.22	5.47	0.77	0.157	2.71	4.54	0.292	6.07	0.736	4.73
TTACCAAGGTGAAGGACGTTGATCCCTCTGTAGA	1.55	2.11	0.655	-0.0196	0.106	0.213	-0.502	0.474	-0.478	1.26
GCGAATGGGGCATCAGCAGGTTACCATAACTTAA	0.757	0.63	-0.741	-0.65	0.165	0.102	-0.437	0.532	-0.444	0.614
ACTCGGAGGACAAAGGTCAGACCTACGCCAGTGA	0.683	3.73	0.128	-0.307	3.27	4.16	0.401	5.43	1.5	4.5
CCTGCTGGGTCAATGGTCAGCTAAAGCAGCTCGC	2.51	3.15	-1.4	-0.684	0.557	0.874	-0.552	1.78	-0.395	3.29
GCGTGTAGATCAAGGTTAAGAAAGACTAAGCTAA	-0.0954	0.359	-0.293	-0.542	0.178	0.409	0.176	1.16	-0.389	0.791
ATACCAAGGTGATCGTGAGCTCGTTGATACTAAC	0.283	1.08	0.353	0.874	0.404	-0.0195	-0.182	0.256	0.0437	0.555
TAGCCTAGGTTATTCAGGGGCCAGTATAGAAAGC	0.707	0.703	0.674	-0.312	-0.0619	0.0716	-0.463	0.719	-0.306	1.13
ATCTCTAGGTACCCAAGTTCAGTGAATGCCGAAC	0.72	1.02	0.772	0.793	0.883	1.76	1.62	0.698	0.262	1
TCATATAGGTAATTCAGGTGAAAGTCGGCATCTA	4.31	3.55	1.64	1.6	1.41	0.703	0.443	1.34	1.6	0.546
CCTCGGGGGACAACAGGAGGTCAGAGCTGCCAGA	0.622	1.99	0.461	0.197	1.34	2.74	0.253	2.8	0.259	3.16
GCTTCTAGGTCAACTGATGGTCAGCTAAAGCTCG	7.69	7.25	0.0953	0.797	2.01	1.97	-0.405	3.16	0.124	4.42
TAGCCTAGGTCAATGGGCCAGTATAGTACGCATC	1.98	3.19	-0.338	-0.429	0.9	0.686	-0.285	1.56	0.0956	3.67
CAAACTAGGTCAAGAGGTCTAAGTCCGCTTCCCG	7.99	8.45	1.43	2.57	1.86	1.66	-0.00755	2.65	0.497	4.1
TCATATAGGTAAATGCTAGGTGACAGTCCGATCT	4.18	3.05	1.51	0.754	0.369	0.559	0.133	0.861	0.862	0.403
CGTAGCAGGCCAATCTGGGTCACTCAAGGCTTGA	4.39	5.41	0.0881	-0.653	0.384	1.07	-0.642	1.47	-0.582	1.48
TAGCCTAGGTCATGGGCCAGTAAACCACGCGAAC	1.71	3.46	0.0624	0.0351	1.25	1.83	-0.321	2.72	-0.171	3.98
CAAACTAGGTCAAAGGTGAAAGTCGAGCCAACCA	8.83	8.9	5.06	3.41	4.11	4.59	0.25	7.31	1.09	4.41
ACTAGCAGGCCAAGGGTCACCCAAGATTAGTCCG	1.04	4.15	0.826	-0.393	2.65	3.94	-0.00443	5.22	1.35	3.62
CCGACTGGGGCATAAGGTAACCATAAGCCAGCCC	2.94	2.7	-0.714	-0.986	0.375	-0.534	-0.805	0.0245	-0.0601	0.594

Sequence	PBM binding z-score [1]	PBM binding z-score [2]	PBM binding z-score [3]	PBM binding z-score [4]	PBM binding z-score [5]	PBM binding z-score [6]	PBM binding z-score [7]	PBM binding z-score [8]	PBM binding z-score [9]	PBM binding z-score [10]
TCGTGTAGATCAATAGAGGTTAAGAAAGTGCGCT	1.64	0.537	-0.0229	-0.0334	0.586	2.99	0.386	1.79	0.575	0.822
TGGCCTAGGTCATTCAGGGGCCAGTATAGAAAGC	1.06	2.22	-0.515	-0.779	1.82	2.48	-0.213	3.77	0.313	3.94
CGTCCAAGGTCAGAGAGGGCAGTGAATGCCGAGT	2.19	2.6	-0.519	-0.66	1.84	3.91	6.38	3.14	0.679	4.88
GGAACGAGGGCAAGTTCATAGCAGAGTTTGATGG	4.12	3.14	-0.982	-0.116	0.648	3.66	5.88	1.72	-0.259	3.37
CGTCCAAGGTCAGAGAGGTAAGTGAATGCCGAGT	2.46	2.1	-0.583	-0.788	1.67	2.89	1.46	3.24	0.288	4.67
CAAACTAGGTCACCGGAAGGTCAAAGTGCGCATG	8.63	8.94	1.75	1.74	7.29	6.12	1.81	7.59	2.46	5.39
GCTTGTTGATCAAGGTTAAGAAAGACTAAGCTAA	0.197	0.134	0.234	-0.0505	-0.0187	0.387	-0.694	0.658	0.254	0.66
CCTAGCAGGCCAGGGTAACTCAAGCATTTCGCTT	0.216	-0.0636	-1.68	-1.83	-0.387	-0.679	-0.762	-0.455	-0.937	-0.102
CGTACAAGGTCATAGGAGGTCAGTGAAGACAGAT	3.97	5.5	1.11	0.76	3.74	6.82	3.5	5.66	1.72	5.44
CCTAGCTGGCCAGGGTCACTCAAGCATTTCGCTT	-0.189	-0.187	-0.962	-0.97	0.811	2.53	-0.342	3.04	-0.133	2.35
CGAACGAGGGCAGGAGTTGATAGCAAATGCCGAT	1.98	1.44	-0.723	-0.762	-0.323	-0.216	-0.229	-0.159	-0.0684	1.8
CAAACTAGGTCACGGGAAGGTCAAAGTCCGCATG	8.72	9.17	2.85	3.73	5.61	5.97	1.41	7.17	1.78	5.43
GCTTTTAGTTGAAAGGGCAACCGAATGATTCTCG	0.524	0.732	0.316	0.582	0.658	0.695	-0.255	0.953	-0.0621	2.16
ATCGAAAGGTCGACGGGGTGAGTATACACCGTTT	0.683	2.19	1.15	0.814	2.18	3.64	1.33	4.46	0.456	3.98
CCTTACGGGTCACGGACAGGTTATAGCATTTGGA	3.87	4.87	1.03	2.15	5.94	4.82	0.261	6.3	2.04	4.37
CCGACTGGGGCAAGGTTATCATAACGCACAGCCA	3.18	3.27	-0.411	-0.512	0.593	0.253	-0.27	0.986	-0.0927	1.5
CCGACTGTGGCAAGGTTACCATAACGCACAGCCA	1.15	0.507	-0.345	-0.505	0.63	0.176	0.241	0.594	0.511	0.885
CGTCAAAGTTCATCTAAGGTAACGTAAAGCACGC	0.47	1.89	0.673	1.11	3.01	5.51	5.77	3.97	1.85	4.78
CACCCTAGGTCAGGGCCAGTATAGGAGGAACGTT	0.709	1.64	-0.28	-0.553	1.71	0.664	0.00908	1.49	-0.0281	3.38
GATACAGGGACAGCTAGAGGCCAGAGTATGGAAA	-0.328	-0.138	-0.157	-0.323	0.377	-0.289	0.168	0.0222	0.173	0.833
TAGCCTAGGCCAGATCGGGCCAGTATACGCTATA	-0.93	-0.678	-0.211	-0.658	-1.06	-0.946	-0.923	-0.593	-1.1	-0.396
TCTTATAGATCAGCAGGTTAAGAAAGCTGGCCAA	1.67	0.0176	0.00144	-0.0268	0.0461	0.161	-0.509	0.109	-0.091	0.115
CGAACTAGGTCAAGGAAAGTGAATCTCCGCACGC	7.89	8.29	1.18	0.515	1.22	0.813	-0.499	1.62	0.0155	3.9
CAATCTAGGTCAAGAGGTCAAAGTCCGCTTCCCG	8.4	8.71	5.68	4.57	9.94	6.5	3.63	8.3	5.1	5.36
